Molecules are shown by their SMILES.

This test concerns HepG2. Briefly: GSK_TCMDC: Percent inhibition of human HepG2 cell line. Test compounds present at 10uM. It counts as functional.
Usually Inhibition stands for the drop in the measured response relative to a control, in per cent. Turning to `CC(C)NCC(O)Cn1c2ccc(Br)cc2c2cc(Br)ccc21` (centres undefined), the Inhibition turned out to be 100%.

Turning to `O=C(Nc1cccc(-c2ccc(-c3nc4cc(F)ccc4[nH]3)cc2)c1)c1ccncc1`, the Inhibition came to 52%.

In turn, `Cl.Clc1ccc(OCCC2CCN(CCCCCCN3CCCCC3)CC2)cc1Cl` came in with an Inhibition of 86%.

In the case of `NC1CCN(Cc2ccc(-c3ccc(-c4nc5ccccc5[nH]4)s3)cc2)C1.O=C(O)C(F)(F)F` (centres undefined), the Inhibition is on record as 32%.

Turning to `Cc1nc(C)c(-c2ccc(C(=O)c3ccccc3)cc2)c(O)c1Br`, the Inhibition is listed as 0%.

As for `COc1ccc2[nH]ccc(=NN=Cc3ccccc3)c2c1`, the Inhibition came out at 0%.

As to `COC(=O)c1cc(/C(C)=N/Nc2nc3ccccc3[nH]2)ccc1O`, the Inhibition worked out at 9%.

`CN1CCC(N2CCN(Cc3ccc(-c4cccc(-c5nc6ccccc6[nH]5)c4)cc3)CC2)CC1.O=C(O)C(F)(F)F` gave an Inhibition of 48%.

Regarding `N=C(N)Nc1nc(-c2ccc(NC(=O)Nc3cccc(-c4csc(NC(=N)N)n4)c3)cc2)cs1`, the Inhibition stood at 0%.

`CCC(CC)n1c(COC)cc2c3c(N)nc(N)nc3ccc21` yielded an Inhibition of 71%.

The compound `Cc1cc(N[C@@H](CC(C)C)C(=O)NC2CCCC2)nc(NCC2CCCCC2)n1.O=C(O)C(F)(F)F` had an Inhibition of 8%.

For `CCOC(=O)c1c(CSc2ccccc2)oc2cc(CN(C)C)c(O)c(Cl)c12`, the Inhibition stood at 12%.

Compound `O=C(Nc1ccc(-c2cccc(-c3nc4cc(C(F)(F)F)ccc4[nH]3)c2)cc1)c1csnn1` yielded an Inhibition of 42%.

`CC(C)(C)c1ccc(NC(=O)c2ccc(CN3CCCN(Cc4cccc(C#N)c4)CC3)cc2)cc1.O=C(O)C(F)(F)F` yielded an Inhibition of 54%.

On to `COc1ccc(S(=O)(=O)NC2CCN(CCCOc3ccnc4cc(Cl)ccc34)C2)cc1OC` (centres undefined), for which the Inhibition is given as 8%.

On to `N#Cc1cccc(NC(=O)Nc2ccc(-c3csc(-c4nc5ccccc5[nH]4)c3)cc2)c1`, for which the Inhibition is reported as 63%.

The compound `CCc1ccnc2c(N3CCCC3=O)cc(C(=O)N[C@@H](Cc3ccccc3)[C@H](O)CNC3CCOCC3)cc12.O=CO` returned an Inhibition of 2%.

Turning to `CN(C)CCN(C)Cc1cccc(-c2cccc(NC(=O)c3cccc(C#N)c3)c2)c1.O=C(O)C(F)(F)F`, the Inhibition was found to be 0%.

With `Cc1ccc(-c2ccc3c(c2)C=C(C(=O)NC2CCN(CCNC(=O)c4cccs4)CC2)CCC3)cc1.O=C(O)C(F)(F)F`, the Inhibition was determined as 27%.

The compound `Nc1cccc(CNCc2cccc(-c3ccc(-c4nc5cc(C(F)(F)F)ccc5[nH]4)cc3)c2)c1.O=C(O)C(F)(F)F` had an Inhibition of 6%.

With `COc1ccc(C(C(=O)NC2CCN(C[C@H](O)c3ccnc4ccc(OC)cc34)CC2)N2CCc3ccccc3C2)cc1` (some centres undefined), the Inhibition worked out at 19%.

For the compound `CC(=O)N(C)c1cccc(C(=O)Nc2cccc(-c3ccc(-c4nc5cc(C(F)(F)F)ccc5[nH]4)cc3)c2)c1`, the Inhibition stood at 63%.

Compound `CN(CCCc1c[nH]c2ccccc12)CC1CCN(C(=O)/C=C/c2ccc(Cl)c(Cl)c2)CC1` had an Inhibition of 37%.

For the compound `O=C(NCCCCN1CCN(c2cccc3c2CCCC3)CC1)c1ccc(NC(=O)c2ccc(Cl)cc2)cc1`, the Inhibition is recorded as 35%.

In the case of `COC(=O)c1cccc(NC(=O)NC2CCN(c3ccnc(Nc4cc(OC)c(OC)c(OC)c4)n3)C2)c1` (centres undefined), the Inhibition was found to be 7%.

Regarding `CCCCCCN1CCC(NCc2cccc(C(F)(F)F)c2)CC1.O=C(O)C(F)(F)F`, the Inhibition was determined as 18%.

`Cc1nc(N)nc(N)c1CCCOc1cccc(Cl)c1` had an Inhibition of 16%.

`CCOc1cc(C(=O)NCCN2CCCCC2)ccc1-c1nc2cc(Cl)ccc2[nH]1` showed an Inhibition of 4%.

`O=C(NCCCCN1CCC(c2ccc3ccccc3c2)CC1)c1ccc(NC(=O)c2ccc(Cl)cc2)cc1`: the Inhibition was determined as 24%.

`COc1ccc(CN2CCC(NCc3cccc(-n4ccnc4)c3)CC2)cc1.O=C(O)C(F)(F)F` came in with an Inhibition of 10%.

Compound `CCCCCC1c2[nH]c3ccccc3c2CCN1C(=O)OCc1ccccc1` (centres undefined) showed an Inhibition of 3%.

In turn, `COc1ccc2nccc(NC(=O)N3CCC(NCc4cc5c(F)ccc(F)c5[nH]4)CC3)c2n1.O=C(O)C(=O)O` came in with an Inhibition of 6%.

Turning to `CCCCc1ccc(Cc2cnc3nc(N)nc(N)c3c2C)cc1`, the Inhibition came to 64%.

As to `CCc1ccc(C2CCN(CCCCNC(=O)c3ccc(-c4ccc(C(F)(F)F)cc4)cc3)CC2)c(OCCO)c1.Cl`, the Inhibition is given as 82%.

For the compound `CN(Cc1cccc(F)c1)C1CCN(c2cc(NC(=O)c3ccc(F)cc3)ccn2)C1.O=C(O)C(F)(F)F` (centres undefined), the Inhibition turned out to be 7%.

For `CC(C)CNCc1ccc(-c2ccccc2CNC2CCN(Cc3ccccc3)CC2)cc1.O=C(O)C(F)(F)F`, the Inhibition came out at 28%.

Turning to `OC1=C2C(=Nc3ccccc3SC2c2cccs2)c2ccccc21` (centres undefined), the Inhibition was 8%.

Compound `Cl.Oc1ccc(C2CNCCc3c2cc(O)c(OCc2ccccc2)c3Cl)cc1` (centres undefined) gave an Inhibition of 14%.

In the case of `Cl.N#Cc1ccc2c(c1)CCN(CCC1CCC(NC(=O)/C=C/c3ccc(Cl)c(Cl)c3)CC1)CC2` (centres undefined), the Inhibition is listed as 31%.

The record behind these values is ChEMBL document CHEMBL1157539, “Thousands of chemical starting points for antimalarial lead identification” (Nature, 2010).
